Data from PubChem BioAssay AID1508600 (Functional Genomics Laboratory (NCATS/FGL), 2020).
Among all 53,000 sequences or so, about 3,700 (7%) were called active.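 Rule for the calls: active = gene knockdowns whose robust z-score for IL-1 alpha signal is at least 2 or at most -2, so actives lie on both sides; inactive = the rest.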 The sample as a whole holds a higher share of actives than the screen did.

Assay: Components of the Cytosolic LPS Sensing Pathway: Gene Identification via Genome-wide siRNA Screen;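 note: robust z of the log signal after scaling to non-targeting control siRNA wells of the plate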
Settings: RAW264.7 macrophages, IL-1a HTRF, actives lie on both sides, screened at 100 nM (by protocol), cells primed 5 h with Pam3CSK4 first
How it was run: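 Using IL-1a HTRF as read-out, the screen measured release from RAW264.7 cells after 48h siRNA knockdown (100 nM), 5 h Pam3CSK4 priming and 24 h cytosolic LipidA. Values were expressed relative to negative-control wells as robust z-scores.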

Sequence | z-score
GCCACUGGUUCCAAUCGUCTT against Ncs1 | -0.354 (inactive)
GGAGUACUUUGGAAUAGCATT against Frmd4a | -0.467 (inactive)
GUACCUCAGAGCUCUGCAUTT against Helt | -0.292 (inactive)
CCGUCGUCCUAGAAAAACCTT against Nsun7 | -1.18 (inactive)
GCAAAUUUUAUCAACCGCATT against Mical3 | -0.0618 (inactive)
CCAAGCGAAUGCUGGACAUTT against Cox4i1 | 3.44 (active)
GCUCUACUGCUUCUUAGUCTT against Olfr965 | -2.4 (active)
GCGUGAACGGAUAAAAAAUTT against Figla | 1.09 (inactive)
GGCACUAAUGGAGAGACUGTT against Nr6a1 | 3.53 (active)
GCAAGUGAAAUCCAAACAGTT against Nabp1 | -1.54 (inactive)
GGACACUUCCAAACUGACCTT against Tiparp | -1.43 (inactive)
GGAUAAGAAGAUGAGGCAGTT against Mns1 | -0.0977 (inactive)
GGGCAUCCUGGAUCAUCAUTT against Nlrp6 | -1.64 (inactive)
GGGAGCUAAGAAGAUUCAUTT against Mul1 | 0.89 (inactive)
GCACAAUAAUAAUGACACUTT against AI597479 | 2.76 (active)
CCUAGUAAUGUCCAUUGUGTT against Endod1 | 0.0364 (inactive)
GGCAUGUGGAAAACCUCCUTT against Lrrc46 | -0.413 (inactive)
GGUCCUAAAGCCUUUUCUATT against Mrpl10 | 0.199 (inactive)
GGGAAGAAGAUGGAAUUUATT against Smoc1 | 1.22 (inactive)
GCACUGUGAGUGGAUACUUTT against Slc5a3 | 0.13 (inactive)
GGAGGUAAAUGAAAAAUCUTT against Nop56 | 0.611 (inactive)
GCUGGCUGUUGGAUAAGUGTT against Olfr1112 | 2.45 (active)

Sequence | z-score
GGAAGCUGGCAAGUUUAUGTT against Cfap161 | -0.159 (inactive)
GGUCAAGUCAGCAUUCCUGTT against Hspbp1 | -1.78 (inactive)
GGCUGAGAAAACCAAAGGGTT against Cfdp1 | 1.9 (inactive)
GGGAUUCCAGACAUGGGAATT against Alg9 | -0.191 (inactive)
CGGCAAGAUGUCUACUAACTT against Wdtc1 | 0.655 (inactive)
GACCUUUCUCUUCUUGGCUTT against Olfr434 | -2.1 (active)
GGGCAAUGAUUUCGCCUUCTT against Ninj1 | 0.337 (inactive)
CGAUCCCUGUCUGUUGGAUTT against Spint4 | 0.944 (inactive)
GCUUGUGCCAAGCAUUCUUTT against Rdh1 | 0.861 (inactive)
GGAUGAGCAAGAAAUCCCUTT against Ccdc137 | -0.873 (inactive)
GGAGAAGGAACUGUGUGAGTT against Nfkbil1 | -2.26 (active)
GCCAGCUUUUAGUAUCAACTT against Sun1 | 2.4 (active)
GACUAUGUGGUCUACUCGUTT against Drd4 | 2.86 (active)
GGUAGAGGUUAUAUAGGCATT against Ms4a6d | 0.282 (inactive)
GGCUGUGUAUUACUGCGCUTT against Vpreb2 | -0.236 (inactive)
GCAUCAUCACCACCAUCACTT against Pou3f3 | -0.598 (inactive)
GGUGUCCAGUCAAUAAGAGTT against Msx3 | -0.0298 (inactive)
GCAACUCAACCUCAACCAUTT against Lrrc8e | -0.597 (inactive)
GGGAAAAUGCGAUUCAUGATT against P2ry14 | -0.774 (inactive)
GGUGGUGUCAACCUUAAAATT against Nrsn1 | 0.253 (inactive)
CGUGGUCUCGGACACUUUCTT against Hcn2 | -0.096 (inactive)
CGAGAUCGAGUACUCAACUTT against Vps39 | -2.96 (active)

Sequence | z-score
GGUCAAAGGGAAACAAGUUTT against Creb3l4 | -2.02 (active)
CCAUCUUGGAGAUCCUGAUTT against Kat5 | -2.46 (active)
GGAGAACAACAAAGACAAGTT against Hoxb8 | 2.69 (active)
CCCAUCCAUACAAAAAUGATT against Polm | -1.73 (inactive)
GACCUUCGACACCGACAAATT against Rtl8c | 3.29 (active)
CCCAACAAGAGUAUCUAUGTT against Foxh1 | -0.125 (inactive)
GGGUCAUGUUUUUAAGAAGTT against Frrs1 | -1.28 (inactive)
CGAUUGACUUAAGAUUCAGTT against Hlf | -0.612 (inactive)
CGUUGCUGACUGCUAUGAATT against Tmprss13 | -1.22 (inactive)
GCUGAACGAUGACUAUCCCTT against Cryba4 | 2.2 (active)
CCACGCUACCUUCAAGAGATT against Clec14a | 0.946 (inactive)
CGCUGAAAGUGAACGUAGGTT against Kcnv2 | -1.14 (inactive)
GGAAUGGGCAGUAUGAGUUTT against Ocrl | -1.73 (inactive)
CGACCUUAAGCUAAGCAGUTT against Aff3 | 1.18 (inactive)
GCUAUAGAUUCCUCUGCCATT against Olfr1098 | -0.525 (inactive)
GGGCUUACCGUAUAACUUUTT against Nptn | 1.4 (inactive)
GGCCAACUCUAUUUUGAAGTT against Lrp2bp | 0.362 (inactive)
GGAUGAAACGGGUGCCUAUTT against Kctd5 | 3.33 (active)
GCUAUUCGUUUCUUAUAACTT against Slc19a3 | 0.83 (inactive)
CCUCAAAUUAUUGUUGGCATT against Ppip5k1 | -2.07 (active)
GGGAGGAAGAAGAAGGUCATT against Atp1b4 | -0.193 (inactive)
GGUGAAGACCAUCUUGACCTT against Clcnkb | -1.74 (inactive)

Sequence | z-score
GCUCAACUUGGAAUUGGAGTT against Arhgap29 | 2.28 (active)
GGCAACAAUGGUUGUCUUGTT against Ctsr | 0.515 (inactive)
CCUAAUGUACACUAACUAUTT against Hsd17b14 | 1.84 (inactive)
GGGUAGGCAAAGUUUUCAATT against 1700029M20Rik | 4.63 (active)
CCGUGUUCCGAGGAUAUGUTT against Cyp2e1 | -0.212 (inactive)
GGAAAUAAACCACCUCUUCTT against Olfr437 | 2.36 (active)
GGUGACACCCAGAAUGAGCTT against Htatsf1 | 1.81 (inactive)
CCAUGGACCAAAUGAAGUUTT against Cd44 | 2.59 (active)
GGCAAAUGUAGACAUGUAUTT against Defb44-ps | -0.0483 (inactive)
GAAAUUAGAACAACUUUGGTT against 3830403N18Rik | 0.442 (inactive)
GCCUUCUGGCAAGAAUCUUTT against Krtap9-3 | 1.21 (inactive)
GGAUCGGUGAGAUUGUAGCTT against Phyhd1 | -0.177 (inactive)
GGAUUCAAGCAUCGGAUUGTT against Adamts6 | 1.11 (inactive)
GGGAAAUCAGAUAAAGCCCTT against Myl12a | 0.874 (inactive)
GGAAAAAAGAUGAAUUGCCTT against Cbx8 | 1.63 (inactive)
GGAGACUCCUUACGGCAAATT against Bnip1 | 0.227 (inactive)
GGCGGUCAAGUGAGGUUCUTT against Hhex | 3.62 (active)
GCUUGGGUCAUAGGGAUGATT against Olfr1288 | -0.371 (inactive)
GGUUGUUACCUUACUGUACTT against Olfr532 | 0.952 (inactive)
GGACUCAUUGACUUCAUCATT against Atg12 | -1.8 (inactive)
GCAUCUGCAUUUUUUGCUATT against Prox1 | 1.29 (inactive)
GGAACCAUCUUCAACCAACTT against Eme1 | -1.44 (inactive)

Sequence | z-score
GGAUCUUAAGAAGUUCCAATT against Chchd6 | -0.104 (inactive)
CGUGUGCAAAGAAGCUAAATT against Mdm2 | 1 (inactive)
GGAGGUGGAACAAAUAUUUTT against Emc6 | 0.361 (inactive)
GCCUCAGUUUGAAAUUGUUTT against Tbrg1 | -0.695 (inactive)
GCAAUAACCCAAUUCCUGATT against Phex | 0.179 (inactive)
CCCAGAUGGAUUUUUGCAUTT against Gm10413 | 0.102 (inactive)
GCUAUUUCUGCCUUUAGUCTT against Scamp5 | -0.0682 (inactive)
GCGCAUCGAAAAAUGGAUUTT against Rgl3 | 0.236 (inactive)
GGUGAAGAAGAGUCUCAAATT against Mrnip | 1.6 (inactive)
GGCCCUUCAUGAAGAGCAATT against Carf | 2.07 (active)
CCUUUGGUGAAGCCUGGAUTT against Kiss1 | -0.0609 (inactive)
GGAUCAACGGAUUUUAGAATT against Gcfc2 | 1.21 (inactive)
CCACACUUUUCAGUAUAAUTT against Lin54 | 0.897 (inactive)
GGGACUGCAUACUUAAGUUTT against Amacr | 1.31 (inactive)
GGACUUUUGGCACUCUUAUTT against Snx10 | 0.127 (inactive)
CCAAAUGACUAGCACCAGUTT against Arl5c | -2.22 (active)
CCUUUGUCCGGUCCAUUCCTT against Hk1 | -0.654 (inactive)
GGCUCUCUGAGGAUUCGAATT against 4930544M13Rik | -0.209 (inactive)
GCACCAUUUUAAGAUCUGCTT against Prr13 | 0.238 (inactive)
CCCAACUCGGUUUUUUUCUTT against Olfr1037 | 0.827 (inactive)
